Experimental data published in PubChem BioAssay (Tox21).
Values joined by “and” are separate entries in the source; they are usually repeats but may differ in a detail not shown here. Identical values can stand only once. Records with an inconclusive call do not appear. Entries that show only a call come without a potency. Some structures have more than one record in an assay (separate samples or runs), and their calls can disagree. Active and inactive are the calls of the source. Unless noted, calls come from the whole dose curve; as a rule, active = well fitted curve in the direction sought with a large enough effect in the repeat runs; inconclusive = weak or mixed curves; inactive = no such curve, though single readings can be large; an effect the other way counts as inactive or inconclusive.

Assays:
[1] = biological target: Luciferin 4-monooxygenase (Photinus pyralis) (UniProt P08659); assay: qHTS assay to identify small molecule inhibitors of firefly luciferase (AID 1224835); note: nearly all actives have a fitted effect of over 25% in size; note: potency is the fitted concentration of half-maximal effect
Luciferin 4-monooxygenase (Photinus pyralis), sequence (P08659 whole entry, looked up): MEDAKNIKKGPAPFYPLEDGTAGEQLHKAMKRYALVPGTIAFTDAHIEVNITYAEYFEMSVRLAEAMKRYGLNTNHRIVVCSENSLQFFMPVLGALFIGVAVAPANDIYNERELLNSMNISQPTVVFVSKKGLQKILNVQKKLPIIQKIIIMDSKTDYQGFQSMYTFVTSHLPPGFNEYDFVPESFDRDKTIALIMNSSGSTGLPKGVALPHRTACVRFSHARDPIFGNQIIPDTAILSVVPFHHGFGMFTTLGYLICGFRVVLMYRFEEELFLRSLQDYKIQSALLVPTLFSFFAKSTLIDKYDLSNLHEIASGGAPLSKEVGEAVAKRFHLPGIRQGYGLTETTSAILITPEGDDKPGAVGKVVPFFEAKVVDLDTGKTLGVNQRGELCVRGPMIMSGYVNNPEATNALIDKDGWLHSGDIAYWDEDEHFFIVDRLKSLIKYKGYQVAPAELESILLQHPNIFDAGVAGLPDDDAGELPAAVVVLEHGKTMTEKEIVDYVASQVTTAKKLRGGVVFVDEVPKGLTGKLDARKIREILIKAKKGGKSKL
Outline: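 Biochemical qHTS: compounds run as interplate titrations against purified firefly enzyme, with D-luciferin and ATP each at its KM concentration. Light output recorded by CCD imaging.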

[2] = qHTS assay to identify small molecule agonists of the constitutive androstane receptor (CAR) signaling pathway - cell viability counter screen (AID 1224836); note: nearly all actives have a fitted effect of over 45% in size; note: potency is the fitted concentration of half-maximal effect
Outline: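 Cells were seeded and incubated 4 hrs. Compounds were added across 15 concentrations together with PK11195 at 0.75 uM final. Plates were incubated 23 hrs at 37 C. CellTiter-Fluor was added and fluorescence measured.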

[3] = qHTS assay to identify small molecule antagonists of the constitutive androstane receptor (CAR) signaling pathway - cell viability counter screen (AID 1224837); note: nearly all actives have a fitted effect of over 45% in size; note: potency is the fitted concentration of half-maximal effect
Outline: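 Read-out: CellTiter-Fluor fluorescence after 23 hr at 37 C/5% CO2. Cells: HepG2 double-stable for hCAR and CYP2B6-2.2kb. Compounds tested at 15 concentrations in the presence of CITCO, final concentration 50 nM.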

[4] = biological target: Nuclear receptor subfamily 1 group I member 3 (Homo sapiens) (UniProt Q14994); assay: qHTS assay to identify small molecule antagonists of the constitutive androstane receptor (CAR) signaling pathway (AID 1224838);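 note: HepG2 cells stably expressing hCAR with CYP2B6 luciferase reporter stimulated by CITCO; nearly all actives have a fitted effect of over 40% in size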; note: potency is the fitted concentration of half-maximal effect
Nuclear receptor subfamily 1 group I member 3 (Homo sapiens), sequence (Q14994 whole entry, looked up): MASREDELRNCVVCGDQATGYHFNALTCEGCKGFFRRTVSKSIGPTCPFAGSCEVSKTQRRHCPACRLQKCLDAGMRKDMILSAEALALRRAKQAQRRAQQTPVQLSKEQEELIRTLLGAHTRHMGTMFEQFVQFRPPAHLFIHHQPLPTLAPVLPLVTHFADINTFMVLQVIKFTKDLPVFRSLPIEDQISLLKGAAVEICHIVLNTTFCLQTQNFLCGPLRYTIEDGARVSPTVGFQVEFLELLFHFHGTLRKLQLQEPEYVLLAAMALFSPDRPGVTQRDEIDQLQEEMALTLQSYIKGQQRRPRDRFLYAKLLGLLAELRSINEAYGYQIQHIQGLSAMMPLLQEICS
Outline: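 Read-out: ONE-Glo luciferase luminescence after 30 min at room temperature. HepG2-CYP2B6-hCAR double-stable cells, compounds in 15-point titration plus 50 nM CITCO final, 24 h at 37 C/5% CO2.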

[5] = biological target: Nuclear receptor subfamily 1 group I member 3 (Homo sapiens) (UniProt Q14994); assay: qHTS assay to identify small molecule agonists of the constitutive androstane receptor (CAR) signaling pathway (AID 1224839); note: nearly all actives have a fitted effect of over 15% in size; note: potency is the fitted concentration of half-maximal effect
Outline: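 Cells were plated and incubated 4 hrs, then dosed with compounds at 15 concentrations. PK11195 was added to 0.75 uM final. After 24 hrs at 37 C, luciferase luminescence was measured.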

[6] = qHTS assay to identify small molecule antagonists of the estrogen related receptor signaling pathway with the pleiotropic PPARgamma coactivator (PGC) from Tox21 10K library - cell viability counter screen (AID 1224840; active = well fitted cell-killing curve with a large enough effect in the repeat runs, not every such curve was filed as active; note: nearly all actives have a fitted effect of over 40% in size; note: potency is the fitted concentration of half-maximal effect)
Outline: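 Fluorescence read-out of CellTiter-Fluor viability reagent, added after cells had been exposed to compound in DMSO for 17.5 h at 37 C; 30 min development at 37 C/5% CO2. Cells: PGC/ERR line, 2,000/well.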

[7] = qHTS assay to identify small molecule antagonists of the estrogen related receptor signaling pathway with the pleiotropic PPARgamma coactivator (PGC) from Tox21 10K library (AID 1224841; call rule not given here; note: actives are mostly falling curves and most rising ones were filed inactive; nearly all actives have a fitted effect of over 50% in size; note: potency is the fitted concentration of half-maximal effect)
Outline: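 Luminescence read-out (One-Glo luciferase reagent, 30 min at room temperature) from PGC/ERR cells exposed to DMSO-dissolved test compounds for 18 h at 37 C; cells, 2,000 per well, had been preincubated 6 h before compound transfer.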

[8] = qHTS assay to identify small molecule agonists of the estrogen related receptor signaling pathway with the pleiotropic PPARgamma coactivator (PGC) from Tox21 10K library (AID 1224842); note: nearly all actives have a fitted effect of over 15% in size; note: potency is the fitted concentration of half-maximal effect
Outline: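 PGC/ERR reporter cell line, 2,000 cells per well, incubated 6 h at 37 C before 23 nL compound in DMSO was added. After 18 h at 37 C, One-Glo luminescence read following 30 min at room temperature.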

[9] = biological target: Thyrotropin receptor (Homo sapiens) (UniProt P16473); assay: qHTS assay to identify small molecule agonists of the thyroid stimulating hormone receptor (TSHR) signaling pathway (AID 1224843; calls by dose curve; note: nearly all actives have a fitted effect of over 45% in size)
Thyrotropin receptor (Homo sapiens), sequence (P16473 whole entry, looked up): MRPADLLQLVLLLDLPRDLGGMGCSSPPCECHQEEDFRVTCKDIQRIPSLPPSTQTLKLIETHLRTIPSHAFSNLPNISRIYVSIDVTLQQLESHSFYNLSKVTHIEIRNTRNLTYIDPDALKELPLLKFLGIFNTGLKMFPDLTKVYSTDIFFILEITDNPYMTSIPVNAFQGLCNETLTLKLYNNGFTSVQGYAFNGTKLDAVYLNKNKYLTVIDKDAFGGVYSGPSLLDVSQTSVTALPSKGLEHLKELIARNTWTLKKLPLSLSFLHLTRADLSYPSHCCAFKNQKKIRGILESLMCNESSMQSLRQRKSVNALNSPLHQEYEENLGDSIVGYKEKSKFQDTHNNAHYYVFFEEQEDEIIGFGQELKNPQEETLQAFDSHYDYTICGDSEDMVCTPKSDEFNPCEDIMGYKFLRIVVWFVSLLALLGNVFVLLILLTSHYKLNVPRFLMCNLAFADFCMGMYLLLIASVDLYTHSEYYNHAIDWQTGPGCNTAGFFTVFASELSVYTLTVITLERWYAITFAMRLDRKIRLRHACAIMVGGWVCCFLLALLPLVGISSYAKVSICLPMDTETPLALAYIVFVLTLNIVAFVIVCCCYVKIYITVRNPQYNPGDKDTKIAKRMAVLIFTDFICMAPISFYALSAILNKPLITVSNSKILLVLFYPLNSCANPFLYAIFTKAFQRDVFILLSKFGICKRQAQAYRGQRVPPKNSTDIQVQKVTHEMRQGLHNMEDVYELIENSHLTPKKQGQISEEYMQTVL
Outline: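 HEK293/TSHR, 800 cells/well; cpd 30 min RT; add cAMP-d2 + anti-cAMP-cryptate, 1 h RT; fluorescence read on plate reader. 15-pt titration, n=3.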

[10] = qHTS assay to identify small molecule agonists of the hypoxia (HIF-1) signaling pathway - cell viability counter screen (AID 1224844; calls by dose curve; note: nearly all actives have a fitted effect of over 50% in size; note: potency is the fitted concentration of half-maximal effect)
Outline: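 CellTiter-Glo luminescence read-out, 30 min RT, taken in the same wells as the beta-lactamase HRE reporter assay; HRE-bla ME-180 cells, 0.5% dialyzed FBS, 17 hr compound treatment at 37C, 5% CO2.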

| SMILES | Potency [1] | Potency [2] | Potency [3] | Potency [4] | Potency [5] | Potency [6] | Potency [7] | Potency [8] | Potency [9] | Potency [10] |
| --- | --- | --- | --- | --- | --- | --- | --- | --- | --- | --- |
| CC(C)CCOCCC(C)C | inactive | inactive | inactive | inactive | inactive | inactive | inactive | inactive | inactive | inactive |
| C#CC(O)CCC (centres undefined) | inactive | inactive | inactive | inactive | inactive | inactive | inactive | inactive | inactive | inactive |
| CCc1cccc(CC)c1NC(=O)C(=O)O | inactive | inactive | inactive | inactive | inactive | inactive | inactive | inactive | inactive | inactive |
| Oc1ccc(-c2ccc(O)cc2)cc1 | 40.2 µM (active) | inactive | inactive | inactive | 17.3 µM (active) | inactive | inactive | inactive | inactive | 49.3 µM (active) |
| C/C=C/C(=O)Oc1c(CCCCCC(C)C)cc([N+](=O)[O-])cc1[N+](=O)[O-] | inactive | 19.3 µM (active) | 21.7 µM (active) | 30.6 µM (active) | inactive | 27.3 µM (active) | 6.86 µM (active) | inactive | inactive | 17.4 µM (active) |
| C(=C/c1ccccc1)/c1ccccc1 | inactive | inactive | inactive | inactive | inactive | inactive | inactive | inactive | inactive | inactive |
| CC(C)(c1cc(Br)c(O)c(Br)c1)c1cc(Br)c(O)c(Br)c1 | 79.4 µM (active) and inactive | inactive | inactive | inactive | inactive | inactive | inactive | inactive | inactive | 54.8 µM (active) and 48.9 µM (active) |
| CCOCOCC | inactive | inactive | inactive | inactive | inactive | inactive | inactive | inactive | inactive | inactive |
| c1ccc(Nc2cccc3ccccc23)cc1 | 40.5 µM (active) and 35.6 µM (active) | inactive | inactive | inactive | 61.9 µM (active) and 61.1 µM (active) | inactive | inactive | 15.6 µM (active) and inactive |  | inactive |
| O=C1Nc2ccc(Cl)cc2[C@@](C#CC2CC2)(C(F)(F)F)O1 | inactive | inactive | inactive | inactive | inactive |  |  |  |  |  |
| O=C1OC(OC(=O)c2cccnc2Nc2cccc(C(F)(F)F)c2)c2ccccc21 (centres undefined) | inactive | inactive | inactive | inactive | inactive | inactive | inactive | inactive | inactive | inactive |
| CCOC(=O)CC(C)O (centres undefined) | inactive | inactive | inactive | inactive | inactive | inactive | inactive | inactive | inactive | inactive |
| CCNc1nc(NC(C)CC)nc(OC)n1 (centres undefined) | inactive | inactive | inactive | inactive | inactive | inactive | inactive | inactive | inactive | inactive |
| CC(=O)Oc1ccc(C2(c3ccc(OC(C)=O)cc3)C(=O)Nc3ccccc32)cc1 | inactive | inactive | inactive | 0.168 µM (active) | inactive | inactive | inactive | inactive | inactive | 0.0425 µM (active) |
| COc1ccc(C#N)cc1 | inactive | inactive | inactive | inactive | inactive | inactive |  |  |  | inactive |
| Cc1cncc(C)c1 | inactive | inactive | inactive | inactive | inactive | inactive |  | inactive | inactive | inactive |
| C=CC(=O)OCCN(CC)CC | inactive | inactive | inactive | inactive | inactive | inactive |  |  | inactive |  |
| CCCC(C)CCC(C)=O (centres undefined) | inactive | inactive | inactive | inactive | inactive | inactive |  |  | inactive | inactive |
| CN(C)CCN1CCOCC1 | inactive | inactive | inactive | inactive | inactive | inactive |  |  | inactive | inactive |
| CSc1ccc2c(c1)N(CCC1CCCCN1C)c1ccccc1S2 (centres undefined) | inactive | 48.4 µM (active) | 54.3 µM (active) | inactive | inactive | 30.5 µM (active) and 29.8 µM (active) |  |  | inactive | 21.8 µM (active) and 21.3 µM (active) |
| C=CC(=O)OCCC#N | inactive | inactive | inactive | inactive | inactive | inactive | inactive |  | inactive | inactive |
| O=CC1CC1 | inactive | inactive | inactive | inactive | inactive | inactive |  |  | inactive | inactive |
| Cc1cnccn1 | inactive | inactive | inactive | inactive | inactive | inactive |  | inactive |  | inactive |
| C=C(C)C(=O)OCCC[Si](Cl)(Cl)Cl | inactive | inactive | inactive | inactive | inactive | inactive |  |  | inactive | inactive |
